Nrf2 block: blocks Nrf2 signaling; A549 ARE-Fluc reporter, luciferase luminescence, 18-24 h; AID 504444; Potency, µM (highest dose often 46 µM), inactives show top-dose activity change, negative = inhibition, usual class: inhibitors; 360,000 compounds, 2.1% hits; further: on the % scale 0 is the no-effect control and ±100 the full control effect; nearly all actives have a fitted effect of over 60% in size
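Two sequential reads on A549 ARE_Fluc cells exposed to compound for 18-24 h: a CellTiter-Fluor fluorescence read for viability, then a luciferase luminescence read for Nrf2/ARE activity.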
mIDH1 inhibitor: human IDH1 R132H inhibition; IDH1-R132H enzyme, NADPH consumption, diaphorase/resazurin fluorescence; Potency, µM (highest dose often 76.6 µM), without a hit: top-dose activity change, negative = inhibition, actives largely listed as inhibitors; 390,000 compounds, 0.093% hits; further: on the % scale 0 is the no-effect control and ±100 the full control effect; nearly all actives have a fitted effect of over 65% in size
Target sequence (O75874 whole entry R132H, stated change not applied): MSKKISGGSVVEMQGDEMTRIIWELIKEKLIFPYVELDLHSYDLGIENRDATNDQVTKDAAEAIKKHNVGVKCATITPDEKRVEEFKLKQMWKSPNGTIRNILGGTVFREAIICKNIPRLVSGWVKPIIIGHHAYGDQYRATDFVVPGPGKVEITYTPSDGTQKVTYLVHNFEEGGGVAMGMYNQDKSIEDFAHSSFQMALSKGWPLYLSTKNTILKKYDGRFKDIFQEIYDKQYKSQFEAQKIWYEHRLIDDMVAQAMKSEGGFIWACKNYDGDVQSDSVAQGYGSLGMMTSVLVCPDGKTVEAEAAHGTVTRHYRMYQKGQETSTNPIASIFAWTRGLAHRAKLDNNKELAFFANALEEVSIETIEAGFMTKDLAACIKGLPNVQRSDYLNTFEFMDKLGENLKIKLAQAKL
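IDH1-R132H (0.5 ug/mL) preincubated 30 min with compound, then NADPH (0.016 mM) and alpha-KG (2 mM) added; 80 min at RT, pH 7.5. Remaining NADPH coupled via diaphorase/resazurin to fluorescence (540/590 nm); concentration-response curves normalized to no-enzyme control.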
TrxR1 inh: blocks rat thioredoxin reductase 1; O89049; recombinant rTrxR1, NADPH fluorescence consumption, selenite substrate; Potency, µM (highest dose often 114 µM), inactives show top-dose activity change, negative = inhibition, most hits filed as inhibitors; 390,000 compounds, 1% hits; AID 588453; further: on the % scale 0 is the no-effect control and ±100 the full control effect; nearly all actives have a fitted effect of over 65% in size
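Rat TrxR1 (90 nM in the dispensed reagent) was pre-reduced with 400 uM NADPH for 5 min at room temperature, then incubated with compound for 15 min. After 400 uM selenite was added, NADPH fluorescence (Ex 340/Em 450 nm) was followed for 8 min.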
TrxR1 substrate: rat thioredoxin reductase 1 substrate activity. purified TrxR1 substrate turnover, NADPH consumption readout. Potency, µM (highest dose often 114 µM), for inactives: top-dose activity change, negative = substrate turnover. 390,000 compounds, 0.01% hits; further: on the % scale 0 is the no-effect control and ±100 the full control effect; nearly all actives have a fitted effect of over 50% in size
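Rat TrxR1, dispensed at 90 nM, was prereduced with 400 uM NADPH (final) for 5 min at ~22 deg C, then incubated with compound 15 min before 400 uM selenite. A first-read NADPH fluorescence drop versus no-compound background flagged substrates.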
Mito fusion yeast: inhibitors of mitochondrial division or activators of mitochondrial fusion. S. cerevisiae fusion-defective mutant growth rescue, CellTiterGlo 48 h. Potency, µM (top dose mostly 46.1 µM), inactives show top-dose growth rescue (activation), actives largely listed as activators. 320,000 compounds, 0.23% hits. AID 485298; further: % of control where 0% means no effect; nearly all actives have a fitted effect of over 45% in size
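Growth-rescue viability read-out: after 48 h at the non-permissive 37C in glycerol/ethanol YPEG, yeast mitochondrial fusion mutants are measured by CellTiterGlo luminescence; compounds (23 nl pinned per well) restoring growth score as division inhibitors or fusion activators.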
A549 viability: kills or reduces viability of A549 cells in Nrf2 counter-screen. A549 ARE-Fluc cells, CellTiter-Fluor viability, 18-24 h. Potency, µM (top dose mostly 46 µM), for the others: at the top dose activity change, negative = cytotoxicity, hits mostly inhibitors. 390,000 compounds, 0.16% hits. AID 504648; further: on the % scale 0 is the no-effect control and ±100 the full control effect
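A549 ARE_Fluc cells in 5% FBS OPTI-MEM were exposed to compounds in concentration-response for 18-24 h at 37 deg C. Viability was read by CellTiter-Fluor fluorescence (Ex 405/Em 525) after 30 min, before the luciferase read.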
Active calls of the source: *; ? = inconclusive; · = no result given; ! = not confirmed by another sample; [ ] = remark or other dose. This is a sample that favours compounds with a hit; in the whole collection about 3.1% have one here. The call rests on the fitted dose curve; in most records, active means well fitted curve in the direction sought with a large enough effect; inconclusive means small, poorly fitted or top-dose-only effect, or another doubt; inactive means no such curve, though single readings can be large; an effect the other way counts as inactive or inconclusive. Potency means the concentration at half of the fitted maximal effect.

SMILES | Nrf2 block | mIDH1 inhibitor | TrxR1 inh | TrxR1 substrate | Mito fusion yeast | A549 viability
Cc1ccc(C(=O)NCC(=O)NCC(=O)OCC(=O)c2ccc(Br)cc2)cc1 | 5% | 6% | 23% | 7% | -7% | 10%
O=C(Cc1csc(-c2ccc(F)cc2)n1)Nc1cccc(S(=O)(=O)NC2=NCCC2)c1 | ? | 0% | ? | 7% | 0% | -18%
CC(Oc1ccccc1)C(=O)N[C@@H]1C(=O)N2C(C(=O)OCC3CCCCC3)C(C)(C)S[C@H]12 (stereo partly drawn) | · | · | -12% | 1% | · | ·
CCc1noc(-c2ccc(N3CCCCC3)c([N+](=O)[O-])c2)n1 | 16% | 18% | 4% | -8% | · | 6%
O=C(Nc1ccccc1)N1N=CCC1c1ccccc1 (stereo not drawn) | 2% | 2% | 9%[57.1 µM] | 10%[57.1 µM] | 4% | -2%
Cc1ccc(N2C(=O)CS/C2=C(\C(Cl)=C(Cl)Cl)[N+](=O)[O-])cc1 | -26% | -5% | 32µM* | 0% | 1% | -27%
CCCC(=O)O[C@]1(C(=O)COC(C)=O)CC[C@H]2[C@@H]3C[C@H](F)C4=CC(=O)C=C[C@]4(C)[C@@]3(F)[C@@H](O)C[C@@]21C | ? | -7% | 17% | 5% | -4% | -12%
COc1ccc(OC)c(CC2C(=O)Nc3ccc(Br)cc32)c1 (stereo not drawn) | 23µM* | 61% | 15% | -3% | · | 0%
CCCN(CCC)CCNC(=O)c1cc2c(-c3ccc(Cl)cc3)nn(C)c2s1 | 23µM*! | -1% | 17% | 53% | -32% | 23µM*
Cc1c(CCOC(=O)c2ccccc2)sc[n+]1CC(=O)c1ccc(Br)cc1 | 14% | 0% | -21% | -1%[57.1 µM] | 24% | -6%
CCOc1ccc(CNC(=O)c2cccc(NC(=O)N3CCSc4ncccc43)c2)cc1 | ? | 19% | 8% | 4% | · | 2%
O=C(COc1ccc(S(=O)(=O)NC2CCCCC2)cc1)N1CCN(c2ccc(F)cc2)CC1 | 15µM* | -4% | 9%[57.1 µM] | 2%[57.1 µM] | -1% | 1%
O=c1c2ccccc2sn1-c1ccc(S(=O)(=O)N2CCOCC2)cc1 | ? | · | 50% | 3% | · | 10%
COc1ccc(S(=O)(=O)NCc2ccncc2)cc1NC(=O)c1ccccc1 | 6.5µM* | 4% | -13% | -10% | 4% | -7%
CC1(C)CC(=O)C(C2C3=C(CC(C)(C)CC3=O)Oc3ccc4ccccc4c32)C(=O)C1 (stereo not drawn) | -1% | 2% | -4%[57.1 µM] | -4%[57.1 µM] | -1% | -19%
CCOc1ccccc1NC(=O)CSc1ccc(-c2sc(C)nc2C)nn1 | 21µM* | 8% | -7% | -5% | -4% | 3%
Cc1ccc(NC2=C(Cl)C(=O)c3ccccc3C2=O)cc1 | 23% | -4% | 3.5µM* | -6% | 0% | ?
Cc1cc(C)n(Cc2ccc(C(=O)Nc3ccc(Br)cc3C)o2)n1 | -10% | 3% | -14%[57.1 µM] | -8% | 8% | 1%
COc1cccc(C(=O)Nc2nc(-c3ccc4c(c3)OCO4)cs2)c1 | 13µM* | -3% | 22% | 39% | ? | -23%
Fc1ccc(Nc2nc(N/N=C/c3ccco3)nc(N3CCCCC3)n2)cc1 | 18µM* | 2% | -1%[57.1 µM] | 0% | -2% | -7%
Cc1cc2nc3c(nc2cc1C)C(O)=C3O | 8% | 2% | 2.5µM* | 1% | -1% | 8%
COc1ccc(NC(=O)NCCn2nnc3cc(S(=O)(=O)N(C)C)ccc32)cc1 | · | 16% | 32%[57.1 µM] | 10%[57.1 µM] | · | -5%
COc1cccc(Cn2nnc(C(=O)Nc3cc(C)ccc3C)c2N)c1 | 16µM* | 15% | -21% | -17% | · | -4%
CC(=O)c1c(C)oc2ccc(N(C(=O)c3ccncc3)S(=O)(=O)c3ccc(F)cc3C)cc12 | ? | 0% | ? | -4% | · | -8%
N#Cc1ccc(OCC(O)CN2CCN(c3ncc(C(F)(F)F)cc3Cl)CC2)cc1 (stereo not drawn) | 18µM* | 0% | 4% | -7% | -6% | -14%
SMILES | Nrf2 block | mIDH1 inhibitor | TrxR1 inh | TrxR1 substrate | Mito fusion yeast | A549 viability
Cc1ccc(C)c(NC(=O)CCCn2c(C)c3cnn(-c4ccccc4)c(=O)c3c2C)c1 | -4% | 23% | -16% | -5% | · | 4%
COc1ccc2[nH]c(C)cc2c1 | · | · | 25% | 4% | · | ·
COc1ccc2[nH]c3c(c2c1)CCN1C(=O)C(CC(=O)NCCc2ccccn2)C[C@H](C(=O)N2CCCCC2)[C@@]31CCc1ccccc1 (stereo partly drawn) | 21µM* | -12% | 0% | -3% | · | -27%
O=C1CN(C(=O)c2ccc(S(=O)(=O)N3CCCC3)cc2)C(c2ccccc2)c2cc(Br)ccc2N1 (stereo not drawn) | 3%[9.27 µM] | 9% | 16%[2.29 µM] | -2% | · | 2%
CC1=CC(O)=NS(=O)(=O)O1 | · | · | 22% | 3% | · | ·
CCN(CC)c1ccc(/C=N/Nc2nc3ccccc3[nH]2)c(O)c1 | 26µM* | 5% | -23% | -16% | -2% | ?
Cc1cc(NC(=O)CSc2nc(Cc3ccc(O)cc3)c(C)[nH]2)no1 | 0% | -10% | 16µM* | 6%[57.1 µM] | -18% | -3%
CCOc1ccc2nc(N3CCC(C(=O)N4CCN(c5ccccn5)CC4)CC3)sc2c1 | 16µM* | -6% | 22% | -3% | 3% | -18%
O=S(=O)(NCC1CCCO1)c1ccccc1 (stereo not drawn) | 5% | 6% | 20% | 4% | 0% | -2%
COc1ccc(NC(=O)CCS(=O)(=O)c2nc(-c3cccs3)cc(C(F)(F)F)n2)cc1OC | 6%[9.27 µM] | 14% | 25µM* | -5%[2.29 µM] | · | 2%
CC1(C)OC(=O)C2(Cc3ccc(Cl)cc3N3CCCCC32)C(=O)O1 (stereo not drawn) | 0% | · | 2% | 2% | · | -4%
CCCCOc1ncnc2c1[nH]c1ccccc12 | 8.2µM* | 5% | 2% | 6% | 4% | ?
N#Cc1c(NC(=O)CSc2nc(N)cc(=O)[nH]2)sc2c1CCCCCC2 | 7.3µM* | 3% | 31% | 11% | -4% | -5%
Oc1ccc(NC(=S)Nc2ccc(F)cc2)cc1 | 0% | 13% | -16% | 5% | 2% | 0%
COCCNc1nc2c(c(=O)n(Cc3ccc(OC)cc3)c(=O)n2C)n1C | 3% | 1% | -1% | -4% | -1% | -1%
O=C(CSc1nc2c([nH]c3ccccc32)c(=O)n1-c1ccccc1F)Nc1cccc(C(F)(F)F)c1 | · | -7% | 22%[57.1 µM] | 1%[57.1 µM] | · | -25%
COc1ccc(C(C)=O)cc1CSc1nc(Nc2ccc(F)c(F)c2)c2ccccc2n1 | · | -27% | 9%[57.1 µM] | 1%[57.1 µM] | · | -9%
O=S(=O)(O)c1cc(O)c(N=Nc2ccc(O)cc2O)c2ccccc12 | ? | 20% | -72%[57.1 µM] | -2%[2.29 µM] | · | 21µM*
COc1ccc(NC(=O)Cn2nnc(C(=O)NCc3cccs3)c2N)c(OC)c1 | 18µM* | -3% | 11% | -3% | 15% | ?
N#Cc1c2c(c(Cl)n3c1nc1ccccc13)CCCC2 | · | · | 3.5µM* | 2% | · | ·

High-throughput results deposited in PubChem by National Center for Advancing Translational Sciences (NCATS).
